Values joined by “and” are separate entries in the source; they are usually repeats but may differ in a detail not shown here. Identical values can stand only once. Compounds without any hit were thinned out: in the full panel of roughly 83,000, 20% have a hit.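 Negative percent growth values reflect cell death: -40 means 40% of the cells present at the start died, and -100 means all died.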 Some compounds were tested as several samples or in several runs, with calls that do not always agree. Active and inactive are the calls of the source. Rule for the calls: active = growth percent below 10; inactive = the rest.
What was measured:
Assay in all cases: NCI-60 one-dose screen, 48 h (100 = growth as untreated, 0 = no growth, -100 = all killed)
[1] = test system: HCT-15 colon; conditions: 10 µM unless noted
[2] = test system: HT29 colon; conditions: 10 µM unless noted
[3] = test system: SNB-75 CNS; conditions: 10 µM unless noted
[4] = test system: SNB-19 CNS; conditions: 10 µM unless noted
[5] = test system: U251 CNS; conditions: 10 µM unless noted
[6] = test system: SK-MEL-5 melanoma; conditions: 10 µM unless noted
[7] = test system: UACC-62 melanoma; conditions: 10 µM unless noted
[8] = test system: LOX IMVI melanoma; conditions: 10 µM
[9] = test system: SK-MEL-2 melanoma; conditions: 10 µM unless noted
[10] = test system: EKVX NSCLC; conditions: 10 µM unless noted
[11] = test system: SN12C renal; conditions: 10 µM unless noted
[12] = test system: UO-31 renal; conditions: 10 µM unless noted
[13] = test system: TK-10 renal; conditions: 10 µM unless noted
[14] = test system: ACHN renal; conditions: 10 µM unless noted
[15] = test system: CCRF-CEM leukemia; conditions: 10 µM unless noted
[16] = test system: MOLT-4 leukemia; conditions: 10 µM unless noted
[17] = test system: CAKI-1 renal; conditions: 10 µM unless noted
[18] = test system: A498 renal; conditions: 10 µM unless noted
[19] = test system: SK-MEL-28 melanoma; conditions: 10 µM unless noted
[20] = test system: PC-3 prostate; conditions: 10 µM unless noted

Structure (SMILES) | growth [1] | growth [2] | growth [3] | growth [4] | growth [5] | growth [6] | growth [7] | growth [8] | growth [9] | growth [10] | growth [11] | growth [12] | growth [13] | growth [14] | growth [15] | growth [16] | growth [17] | growth [18] | growth [19] | growth [20]
O=C(OC12CC3CC(CC(C3)C1)C2)c1ccc(NCc2cc(O)ccc2O)cc1 | -41.9% (active) | -19% (active) | -39.5% (active) | 5.17% (active) | -64.5% (active) | -95.9% (active) | -73.4% (active) | -68.7% (active) | -19.9% (active) | -67.9% (active) | -3.25% (active) | -100% (active) | -95.9% (active) | -89.7% (active) | -23.7% (active) | -19.5% (active) | – | – | – | –
CCN(CC)CC(O)c1cc(-c2ccc(Cl)cc2)nc2cc(Cl)ccc12 (stereo not given) | 25.1% (inactive) | -50.1% (active) | 38.3% (inactive) | 56.8% (inactive) | 8.59% (active) | -95.6% (active) | -56.6% (active) | 11% (inactive) | 22.7% (inactive) | 60.5% (inactive) | – | 35.2% (inactive) | 20.6% (inactive) | 7.25% (active) | 3.88% (active) | -18.3% (active) | -16.5% (active) | 64.6% (inactive) | – | –
COc1cc(NCc2ccc3nc(N)nc(N)c3c2C)cc(OC)c1OC (tested in a mixture with another compound) | 26.1% (inactive) | 20% (inactive) | 33.1% (inactive) | 31.8% (inactive) | 31.2% (inactive) | 21.1% (inactive) | 30.5% (inactive) | 16.3% (inactive) | 61.8% (inactive) | 55.8% (inactive) | – | 34.9% (inactive) | 31.1% (inactive) | 23.8% (inactive) | 19.9% (inactive) | – | 25.4% (inactive) | 32.9% (inactive) | – | –
CN(C)c1ccc(C(=C2C=CC(=[N+](C)C)C=C2)c2ccc(N(C)C)cc2)cc1 | -19.3% (active) | -19.7% (active) | -49.7% (active) | -75.5% (active) | -87.9% (active) | -98.8% (active) | -54% (active) | -70.2% (active) | -57.8% (active) | -44% (active) | -67% (active) | -97.9% (active) | – | -95.9% (active) | -16.6% (active) | -11.4% (active) | -27.5% (active) | -91% (active) | -79.6% (active) | –
CN(C)c1ccc(C(C#N)(c2ccccc2)c2ccc(N(C)C)cc2)cc1 | 71.8% (inactive) | 14.6% (inactive) | 57.1% (inactive) | 63.7% (inactive) | 7.62% (active) | 81.6% (inactive) | 70.5% (inactive) | 51.1% (inactive) | 85.2% (inactive) | – | 14.4% (inactive) | 53% (inactive) | 71.8% (inactive) | 49.3% (inactive) | 69.3% (inactive) | 68.5% (inactive) | 79.4% (inactive) | – | 60.2% (inactive) | –
CCc1oc2ccccc2c1C(=O)c1cc(Br)c(O)c(Br)c1 | 62.5% (inactive) | 89.3% (inactive) | 53.7% (inactive) | 78.4% (inactive) | – | 46.1% (inactive) | 38.9% (inactive) | 62.3% (inactive) | 59.6% (inactive) | 73.6% (inactive) | 78.4% (inactive) | 84.3% (inactive) | 125% (inactive) | 84.2% (inactive) | 41.8% (inactive) | 83.9% (inactive) | 63.6% (inactive) | 67.2% (inactive) | 63.9% (inactive) | 65.5% (inactive)
CCCC[n+]1c(/C=C\c2c(OC)cc(OC)cc2OC)ccc2ccccc21 | 35.1% (inactive) | -33.5% (active) | -13.2% (active) | 19% (inactive) | – | -97.2% (active) | -37.2% (active) | -75.5% (active) | -44.7% (active) | – | – | 1.45% (active) | -12.7% (active) | 9.92% (active) | 1.26% (active) | -22.5% (active) | -41.6% (active) | -23.4% (active) | -10.8% (active) | 2.91% (active)
O=[N+]([O-])C=C(c1ccccc1)c1ccccc1 | 42.7% (inactive) | 91.7% (inactive) | 59.4% (inactive) | 85.5% (inactive) | 80.1% (inactive) | 88.3% (inactive) | 56.9% (inactive) | – | 95.5% (inactive) | 71% (inactive) | 81.1% (inactive) | 60.9% (inactive) | 84.8% (inactive) | – | 68.6% (inactive) | 70.9% (inactive) | 57.1% (inactive) | 124% (inactive) | 90.4% (inactive) | –
COC(=O)c1nc(=S)[nH]c(C(=O)OC)c1C(=O)c1ccc(Cl)c(Cl)c1 | 105% (inactive) | 112% (inactive) | 92.7% (inactive) | 105% (inactive) | 103% (inactive) | 101% (inactive) | 102% (inactive) | 99.2% (inactive) | 107% (inactive) | 100% (inactive) | 102% (inactive) | 87% (inactive) | 106% (inactive) | – | – | 130% (inactive) | 94.6% (inactive) | 130% (inactive) | 124% (inactive) | –
C=C(C(N)=O)C(N)C(=O)O (stereo not given) | 109% (inactive) | 100% (inactive) | 108% (inactive) | 111% (inactive) | – | 103% (inactive) | 114% (inactive) | – | – | – | – | 97.6% (inactive) | 109% (inactive) | 108% (inactive) | – | – | 116% (inactive) | 113% (inactive) | 106% (inactive) | 103% (inactive)
CCCCC(CCc1ccc([N+](=O)[O-])cc1)(C(C)=O)C(=O)OCC (stereo not given) | 94.7% (inactive) | 94.2% (inactive) | 85.1% (inactive) | 108% (inactive) | 95.3% (inactive) | 93.2% (inactive) | 97.5% (inactive) | 95.8% (inactive) | 99.6% (inactive) | – | 103% (inactive) | 67.7% (inactive) | 97.3% (inactive) | 114% (inactive) | 94.5% (inactive) | 90.3% (inactive) | 96.8% (inactive) | 50.6% (inactive) | 100% (inactive) | –
CC(=O)c1ccc2c(c1)CCc1ccccc1-2 | 93.9% (inactive) | 102% (inactive) | 87.1% (inactive) | 103% (inactive) | 95.6% (inactive) | 99.6% (inactive) | 109% (inactive) | 113% (inactive) | 110% (inactive) | – | 109% (inactive) | 105% (inactive) | 99.9% (inactive) | 108% (inactive) | 109% (inactive) | 114% (inactive) | 101% (inactive) | 63.1% (inactive) | 101% (inactive) | –
OC(c1cc(-c2ccc(C(F)(F)F)cc2)nc(C(F)(F)F)c1)C1CCCCN1 (stereo not given) | -36.1% (active) and -65.7% (active) and 14.6% (inactive) | -49.8% (active) and -67.9% (active) and -54.8% (active) | 18.6% (inactive) and -18% (active) and 46.3% (inactive) | 33.4% (inactive) and 37% (inactive) and 53.7% (inactive) | -89% (active) and -95.4% (active) and -62% (active) | -91.6% (active) and -98.8% (active) and 6.65% (active) | 0.644% (active) and -95.1% (active) and 69.5% (inactive) | -55.2% (active) and -97.5% (active) and -80.7% (active) | -61% (active) and 21.8% (inactive) | 27.2% (inactive) and 3.74% (active) and 67.6% (inactive) | – | 15.4% (inactive) and -59.3% (active) and 30.6% (inactive) | -57.8% (active) and -14.4% (active) and 50.3% (inactive) | -24% (active) and 0.945% (active) and 24.3% (inactive) | 0.247% (active) and -56.8% (active) and 17% (inactive) | -21.7% (active) and -2.33% (active) | -7.29% (active) and -52.3% (active) and 45.9% (inactive) | 28% (inactive) and -60.5% (active) and 46.4% (inactive) | -76.1% (active) and -93.1% (active) and 45.2% (inactive) | –
Cc1nnc(N/N=C/c2ccc([N+](=O)[O-])o2)[nH]c1=O | 15.7% (inactive) | 27.5% (inactive) | 42.3% (inactive) | 11.6% (inactive) | 4.33% (active) | -24.3% (active) | 10.6% (inactive) | 11% (inactive) | 7.95% (active) | -17.2% (active) | 13.8% (inactive) | 5.83% (active) | -10.2% (active) | -50.8% (active) | -21.9% (active) | – | – | -1.71% (active) | – | –
CC(C)c1ccc(Nc2n[nH]c(=S)s2)cc1 | 99.8% (inactive) | 76.1% (inactive) | 92.3% (inactive) | 99.1% (inactive) | – | 101% (inactive) | 99% (inactive) | 101% (inactive) | 111% (inactive) | – | 98.2% (inactive) | 83.7% (inactive) | 93.1% (inactive) | – | – | 97.6% (inactive) | 114% (inactive) | 94.6% (inactive) | 112% (inactive) | 93.6% (inactive)
CCCCCCCCC(=O)OCCCC(CCC(CCC1CCCO1)OC(=O)CCCCCCCC)OC(=O)CCCCCCCC (stereo not given) | 103% (inactive) | 93% (inactive) | 93.8% (inactive) | – | 106% (inactive) | 102% (inactive) | 88.2% (inactive) | 98.6% (inactive) | – | 94.1% (inactive) | 92.9% (inactive) | – | 87.9% (inactive) | 107% (inactive) | 87.6% (inactive) | – | – | 110% (inactive) | – | 85.1% (inactive)
COc1cc(/C=C/c2ccnc3ccccc23)cc(OC)c1OC | 32.5% (inactive) | 11.8% (inactive) | -3.85% (active) | – | 33.2% (inactive) | 3.09% (active) | 38.2% (inactive) | 26.1% (inactive) | 12.2% (inactive) | 55.3% (inactive) | 31% (inactive) | 37% (inactive) | 70.1% (inactive) | 54.7% (inactive) | 43.5% (inactive) | 14.9% (inactive) | 24.3% (inactive) | 18% (inactive) | – | 56.1% (inactive)
